Source: PubChem BioAssay AID1626 (SRMLSC, 2009)
About 2,000 (0.91%) of roughly 220,000 compounds were called active. Another 2% or so got no clear call; they are omitted. These entries were drawn from the full list. Measured potencies and affinities stand elsewhere. Unmarked numbers belong to inactive results. Rule as the data show it: inconclusive = inhibition above about 80% without an active follow-up result; inactive = below that; test concentration not stated here.

assay: M. tuberculosis H37Rv growth inhibitors, H37Rv strain (AID 1626); details: active compounds read high, concentration not given here;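 also: bacteria incubated seven days before Alamar blue readout; 0% = bacteria only wells and 100% = bacteria with antibiotic wells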

SMILES | inhibition [%]
COc1c(F)c(F)c(C(=O)O)c(Nc2cc(C)cc(C)c2)c1F | -9.39
O=c1cc(-c2ccc(F)cc2)oc2ccccc12 | -4.83
O=c1cc(-c2ccccc2F)oc2ccccc12 | -6.27
N#Cc1cccc(NC(=O)CC2CCCCC2)c1 | 1.61
Cc1ccc(N2C(=O)NC(=O)/C(=C\c3ccc(N4CCOCC4)cc3)C2=O)cc1 | -2.37
CS(=O)(=O)N1CCn2c1nc1ccccc12 | -12.2
COc1ccc(C2C(C#N)=C(C)NC3=C2C(=O)CC(C)(C)C3)cc1 (stereo not drawn) | 6.62
CC1=C(C#N)C(c2cccnc2)C2=C(CC(c3ccc(Cl)cc3)CC2=O)N1 (stereo not drawn) | 5.84
COC(=O)C1=C(C(=O)OC)[C@@H]2N(Cc3ccccc3)c3ccccc3[C@@]23C[C@@H](C(=O)OC)N(C(=O)NC2CCCCC2)C3=N1 | -1.86
CC(=O)c1ccc(NC(=O)C2CC(=O)N(Cc3ccccc3)C2)cc1 (stereo not drawn) | -1.96
CCOc1nc(-c2ccc(Cl)cc2)nc2ccccc12 | -0.59
O=C(CCl)N(Cc1ccccc1)c1ccccc1 | 77.7
O=C(CCl)N(c1ccc(Cl)cc1)c1c[nH]c2ccccc12 | 75.3
O=C(N(c1ccccc1)c1ccccc1)N(c1ccccc1)c1ccccc1 | -4.02
CC(=O)N(c1ccc(Cl)cc1)c1c[nH]c2ccccc12 | -5.95
CCn1cc(-c2cc(C(F)(F)F)n3nc(C(=O)O)cc3n2)c(C)n1 | -10.8
COc1ccc(C)cc1NC(=O)C1CCCCC1C(=O)O (stereo not drawn) | -8.21
CCOC(=O)C(NCc1ccc(F)cc1)(NC(=O)c1ccccc1)C(F)(F)F (stereo not drawn) | -7.14
CC(C)(C)c1nn(-c2ccccc2)c2[nH]c(=O)c(CNc3ccc4c(c3)OCCO4)cc12 | 4.42
Cc1nn(-c2ccccc2)c2[nH]c(=O)c(CNCCN3CCOCC3)cc12 | 3.32
CCc1ccc(NCc2cc3c(C)nn(-c4ccccc4)c3[nH]c2=O)cc1 | 26
CCOc1cccc(NCc2cc3c(C(C)(C)C)nn(-c4ccccc4)c3[nH]c2=O)c1 | 70.7
COc1cccc(NCc2cc3c(C(C)(C)C)nn(-c4ccccc4)c3[nH]c2=O)c1 | -5.67
Cc1nn(-c2ccccc2)c2[nH]c(=O)c(CNCc3ccc4c(c3)OCO4)cc12 | -1.83

SMILES | inhibition [%]
Cn1c(O)c(N=NC(=O)c2ccccc2O)c2ccccc21 | -0.85
Cc1cc(C2(c3ccc(O)c(C)c3)OC(=O)c3ccccc32)ccc1O | -1.73
CC/C(C)=C1\SC(N2CCOCC2)=NC1=O | 1.74
Cc1cc(C)nc(N2CCC(C(=O)NCc3ccccc3F)CC2)n1 | -8.28
O=C(Nc1ccn(-c2ccccc2)n1)c1ccccc1Br | 1.33
CC(=O)Nc1ccn(-c2ccccc2)n1 | 0.92
CC(C)(C)C1CCc2sc(-c3nnc(CCl)o3)cc2C1 (stereo not drawn) | 43.6
COc1cc2[nH]c(=O)n3nc(-c4ccccc4)nc3c2cc1OC | -2.98
Cc1nc(N)nc(Cl)c1Cc1ccc(Cl)cc1 | 3.47
Cc1nc2ccc(Cl)cc2nc1C | -12.2
COC(=O)/C(C#N)=C/c1c[nH]c2ccccc12 | 7.57
CCCCn1c(=O)c(C(=O)Nc2ccccc2)c(O)c2ccccc21 | -1.05
CCCCCCn1c(=O)c(C(=O)Nc2c(C)n(C)n(-c3ccccc3)c2=O)c(O)c2ccccc21 | -5.05
CCCCCn1c(=O)c(C(=O)Nc2ccccc2S(N)(=O)=O)c(O)c2ccccc21 | 6.87
CCCCn1c(=O)c(C(=O)Nc2ccsc2C(=O)OC)c(O)c2ccccc21 | 1.97
CCN(CC)S(=O)(=O)c1cc(C(=O)OCC(=O)NC(=O)c2cccn2C)ccc1C | -5.23
O=C(CCNc1ccc(F)cc1)c1cc2ccccc2o1 | -9.46
Cn1cc(Br)c(C(=O)NNC(=O)c2ccc(Br)cc2)n1 | 6.79
CCN(CC)c1ccc2c(c1)C(=O)N(C)C2=O | 7.2
CCN(CC)c1ccc(NC(=O)CCCCCN2C(=O)c3ccccc3C2=O)cc1 | -10.5
O=C(Nc1ccc2oc(-c3ccccc3Cl)nc2c1)c1cncc(Br)c1 | -3.07
Brc1ccc(-c2csc(/N=C/N3CCCC3)n2)cc1 | 64.4
CN(C)/C=N/c1nc(-c2ccc3c(c2)OCO3)cs1 | -11.6
COc1ccc(CNC(=O)C2C3C=CC4(CN(Cc5cccnc5)C(=O)C24)O3)cc1 (stereo not drawn) | -7.2
